Median seed-adjusted z-score data for 69 sequences are collected here from PubChem BioAssay AID1347426 (Functional Genomics Laboratory (NCATS/FGL), 2020).

The campaign covered roughly 31,000 sequences. About 1,400 (4.5%) were called active.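 How the source made its calls: active means median seed-adjusted z-score above 1 or below -1; inactive means the rest.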 The full list was thinned out, with actives kept by preference.

This test in a line: Novel Modifiers of Survival Motor Neuron (SMN) Protein: Gene Identification via Genome-wide siRNA Screen.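 Further: luminescence tracks full-length SMN protein made from the SMN2 reporter.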 To be noted: HEK293T SMN2-luciferase reporter, siRNA knockdown, 72 h; actives lie on both sides. In outline:
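siRNA screen, 10418 genes ×3 siRNAs; 1 pmol/well, lipid reverse transfection into HEK293T SMN2-luc reporter line. 72 h, 37 °C, 5% CO2; ONE-Glo readout. Data: neg-ctrl normalized, log10, MAD; hit = MAD >1.0 or < -1.0.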
Background: A reporter such as luciferase makes a cellular process visible.
For the sequence CCUACGUUACUUUCCCUCATT against FOXD4L6, the median seed-adjusted z-score was -0.137 (inactive).
Then CAUUGUCAAUAUAACGAUUTT against GPR98, with -0.509 (inactive); and CCAUAGCCCAAAUCAAGGATT against SIK2, with 0.055 (inactive).
Then GGAUCGCACUCAUGUGGAATT against A4GALT, with -0.286 (inactive); and GGGCACGGGUGAUAUGAAUTT against CTDP1, with -2.29 (active).
Turning to GAGCUUCAACUAACAGGAATT against NUPL2, the median seed-adjusted z-score is 0.134 (inactive).
As for GGGAAAAGCUUGACGAUUATT against RNF139, the median seed-adjusted z-score was 0.175 (inactive).
Under CGACUUGCUAAGCUACAUATT against MAOA stands 0.665 (inactive); under GCGAGCCGCUUAUGUGGAATT against TCF21, -0.15 (inactive); under GAUCAGGAGUCCUUCAAUATT against RAB1A, 0.395 (inactive).
For the sequence GGAUCCCGCUGCACAAGUUTT against CTSD, the median seed-adjusted z-score was -0.282 (inactive).
Under GCCUUUCAGCAUGCGGUUATT against GDPD1 stands 0.527 (inactive).
Then GUGUAUCUAUGGAAGAGCATT against PSMD4, with 1.46 (active); and GCACGAUAUAUAUAGCUAUTT against RIPK2, with 0.176 (inactive); and GGUGAUUCAAGAUGCCCAATT against PXMP2, with -0.444 (inactive).
Regarding AAAAGAGACUGAUCAUCCATT against NR2F6, the median seed-adjusted z-score is -0.681 (inactive).
CGAAGACACGUAGCCCUAATT against PUS3: the median seed-adjusted z-score is 0.584 (inactive).
On to CACUUUAGAUGAUAUCAGATT against PPP3CA, for which the median seed-adjusted z-score was 0.74 (inactive).
Consider CCUUUAGCACGGAUAGUUUTT against ACAT2, for which the median seed-adjusted z-score is 1.25 (active).
Then GAACCUACAUCAUCAGUAUTT against GJA1, with 0.348 (inactive); and GAUCAGGUGCUGUUCCAUATT against DGAT2L3, with 0.247 (inactive); and CAGUGACCUGCUUCCCUCATT against PROP1, with 0.303 (inactive).
As to CCACGGCACAUGGAACUAATT against SLC7A14, the median seed-adjusted z-score is 0.132 (inactive).
For GAGUUGAAGUUAAAGUAAATT against MORF4, the median seed-adjusted z-score was 0.0121 (inactive).
As to GGUUGGUGUUCGAUGAGUATT against ANXA6, the median seed-adjusted z-score is -1.01 (active).
Turning to AGAGCAACAUCAACAUUAUTT against TKTL1, the median seed-adjusted z-score is -0.495 (inactive).
AGAGGAUCCUGAACUCCAATT against MYO19: the median seed-adjusted z-score is 0.0987 (inactive).
Then CACUGAUUUUGGAUGCUCUTT against HES1, with -0.262 (inactive); and UCCAGCAAGUGGCCAAGAATT against DUPD1, with -0.406 (inactive); and CCCUACAUGUGAACAACGATT against PRPF8, with -1.54 (active).
Take GACUAUUCCUGAUCCUUAUTT against AGBL2: the median seed-adjusted z-score was -0.796 (inactive).
Under GCAACGUGGACAUUGGUGATT against SOX10 stands -0.255 (inactive).
Regarding GGCAGGAAGUCAAACCUAUTT against KLK2, the median seed-adjusted z-score was 0.0716 (inactive).
Under GCACAUCAAGUUCUAUACATT against SLCO2A1 stands -0.0778 (inactive); under CCAUAACCGCCACACCCUUTT against GPR153, -1.08 (active); under GAAACAGUGCUAGAUAAAATT against SULT1C2, 0 (inactive).
On to GCAGAUGGUUAUAAGCACATT against GLA, for which the median seed-adjusted z-score was -0.494 (inactive).
For the sequence GCUCGGUGGUUGAUAAUCATT against SLC22A10, the median seed-adjusted z-score is -0.0897 (inactive).
Then GGAGAGGGUUGACAAAGUATT against PCYT1A, with 0.0429 (inactive); and GGCUCAACGUAUAAGCGAATT against PIP5K1B, with 0.0917 (inactive); and GCAUUACAGUACUUACGUATT against BTAF1, with -1.19 (active).
Under GCCUUGCGCUAAAUCUCGATT against NSD1 stands -0.372 (inactive); under CCUUGUUUAUCAUAAGGGATT against ZNF613, -0.189 (inactive); under GCCGUAUAAGUGUCAAGCATT against ZNF57, 0 (inactive).
Then CCUAAAGCCUGAAGAAGAATT against TXNDC2, with -1.29 (active); and CCAGAGCAAAGGCUAUGAATT against ZNF350, with 0.133 (inactive).
Regarding AGAGUGGAUUUGUACCAAATT against RAB39B, the median seed-adjusted z-score is 0.485 (inactive).
Then GGUGCAAGAGAGUCCGUUUTT against D2HGDH, with -0.637 (inactive); and GGAUCUACUCGGCACUCUATT against ZBTB20, with -0.521 (inactive).
Consider CUUCAGUUCGAAUACAUUUTT against RFC5, for which the median seed-adjusted z-score is -0.644 (inactive).
Then CCAAAUACAUCGCAUUAGATT against GTPBP4, with 1.01 (active); and GGGAUGUAAUAACAGCAUUTT against GDE1, with -0.256 (inactive).
On to CAAGCGGACCAGGACCUAUTT against CSDC2, for which the median seed-adjusted z-score is -0.321 (inactive).
Under AAGCCUACCAGGUCAAGUATT against EVI5L stands 0.0497 (inactive).
Under GAAUAACUGCUGCUUGUAATT against TTRAP stands -0.33 (inactive); under CGUGUUUAUAAUUACCGAATT against MED14, -3.22 (active).
Then CGGGCGAGUUUACUAUGUATT against ITCH, with 0.199 (inactive); and GCACUCUUCUCAUUCACGATT against ATP1B3, with -0.225 (inactive).
With CACUCACUGUUCCUAUCAATT against STAMBPL1, the median seed-adjusted z-score was 0.13 (inactive).
Then UCAUAAACUUGGAUAAGCATT against NRIP3, with -0.699 (inactive); and CAUGGACCCUGAUGACAUATT against UROD, with 1.11 (active).
For GAAGAGAUAUUUACACCUUTT against CD47, the median seed-adjusted z-score was 0.0241 (inactive).
Take GGAUCAUUCUCAACGGGAUTT against KCNV2: the median seed-adjusted z-score was -1.13 (active).
Turning to CUCAUGAACUUGCACAACATT against WNT7A, the median seed-adjusted z-score is 0.0931 (inactive).
For the sequence GCAGCUUCAAGAUCAAUGATT against ANTXR1, the median seed-adjusted z-score is -0.0849 (inactive).
Turning to GGCUCUUGGAAUAACUGAATT against SERPINI1, the median seed-adjusted z-score was 0.127 (inactive).
Under UCUGCUAUUUGGUCCUGAATT against TOMM34 stands -0.503 (inactive); under GCUCCUCAAAGGAUAUGAATT against CAB39L, 0 (inactive).
Turning to GGAUUAAUCCACGAAUUGATT against EGF, the median seed-adjusted z-score is 0.00831 (inactive).
